Consider seven compounds from PubChem BioAssay (Tox21).

Test [1] can be described thus: Nuclear factor erythroid 2-related factor 2/antioxidant responsive element (Nrf2/ARE) small molecule agonists: qHTS cell viability counter screen in human keratinocytes (AID 1919968; active = well fitted curve in the direction sought with a large enough effect in the repeat runs; an effect the other way counts as inactive or inconclusive; also: nearly all actives have a fitted effect of over 55% in size). The procedure, abridged:
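Cells of the KeratinoSens line were plated at 1,500 per well and left for 5 h before compound transfer from DMSO stocks. After a 23 h incubation (37 C, 5% CO2), CellTiter-Fluor was added. Signal was taken as fluorescence intensity 1 h later.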

In test [2] the target is Gonadotropin-releasing hormone receptor (Homo sapiens) (UniProt P30968). Put plainly: Human gonadotropin-releasing hormone receptor (GnRHR) small molecule agonists, calcium flux assay in GnRHR-HEK293 cells (AID 1920063). Also: nearly all actives have a fitted effect of over 35% in size. The method in brief:
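Compounds dissolved in DMSO are pin-transferred onto dye-loaded GnRHR-HEK293 cells, which were seeded 18 h before at 37 C/5% CO2. Calcium signal is read as fluorescence intensity at 1 s intervals for 3 min.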
On the technique in general: Calcium flux is commonly read through the fluorescence of an indicator in the cells.

Test [3] concerns the target KiSS-1 receptor (Homo sapiens) (UniProt Q969F8). Put plainly: Human kisspeptin (KISS1R) small molecule agonists, calcium flux assay in KISS1R-HEK293 cells (AID 1920064; active = well fitted curve in the direction sought with a large enough effect in the repeat runs; an effect the other way counts as inactive or inconclusive). The method in brief:
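Cell line: HEK293, stable human KISS1R. Dye loading 1 h at 37 C after 18 h culture. Read: kinetic fluorescence, 480/540 nm, 3 min at 1 s intervals.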

The nature of test [4]: G protein-coupled receptor (GPCR) small molecule agonists, calcium flux assay: HEK293 wild type cell line counter screen (AID 1920065). The procedure, abridged:
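Tox21 10K compounds, 15 concentrations each in triplicate, pin-transferred in DMSO onto dye-loaded cells; kinetic read at 480/540 nm for 3 min, 1 s intervals.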

A short description of test [5]: p53 small molecule agonists, cell-based qHTS assay with human liver microsomes (AID 1963577).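 Also: p53 response element beta-lactamase reporter cells with liver microsomes plus NADPH.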 The procedure, abridged:
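Steps: plate p53RE-bla cells, incubate 5 h at 37 C; add compound in DMSO; add microsomes (0.5 mg/mL final) and NADPH (0.5 mg/mL final); incubate 16 h at 37 C; add LiveBLAzer, 2 h RT; read fluorescence.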
(In general: qHTS replaces the single test concentration by a dilution series.)

A short description of test [6]: p53 small molecule agonists, cell-based qHTS assay with rat liver microsomes (AID 1963578). The procedure, abridged: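 Metabolic activation is supplied by rat liver microsomes with NADPH (each 0.5 mg/mL final). p53RE-bla cells incubate with compound 16 h at 37 C; reporter activity is measured by LiveBLAzer fluorescence.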
Test [7] can be described thus: p53 small molecule agonists, cell-based qHTS assay with human liver microsomes: qHTS cell viability counter screen (AID 1963579). Also: nearly all actives have a fitted effect of over 45% in size. The procedure, abridged:
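After the 460/530 nm beta-lactamase read, CellTiter-Glo was added to the same wells and luminescence measured after 30 min at room temperature, giving viability of p53RE-bla cells treated 16 h with compounds plus microsomes and NADPH.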

A short description of test [8]: p53 small molecule agonists, cell-based qHTS assay with rat liver microsomes: qHTS cell viability counter screen (AID 1963580). Also: nearly all actives have a fitted effect of over 45% in size. The procedure, abridged:
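Cytotoxicity counter screen: intracellular ATP read by CellTiter-Glo luminescence in the p53 reporter wells. HCT-116 p53RE-bla cells were treated for 16 h at 37 C alongside rat liver microsomes and NADPH, each 0.5 mg/mL final.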

Test [9] can be described thus: p53 small molecule agonists, cell-based qHTS assay: qHTS cell viability counter screen (AID 1963581). Also: nearly all actives have a fitted effect of over 45% in size. The procedure, abridged: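 ATP content measured by luminescence in HCT-116 p53RE-bla cells treated 16 h at 37 C, same wells as the reporter screen.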
The target of test [10] is 5-hydroxytryptamine receptor 2A (Homo sapiens) (UniProt P28223). Put plainly: 5-hydroxytryptamine receptor 2A (HTR2A) small molecule antagonists, cell-based qHTS assay (AID 1963586). Also: nearly all actives have a fitted effect of over 45% in size. Also: potency is read from the fitted curve at half-maximal effect. The procedure, abridged:
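CHO cells stably expressing human HTR2A were plated for 18 h at 37 C, then loaded with calcium dye for 1 h. Compounds were preincubated 5 min at room temperature before DOI (4 nM solution) was added. Kinetic fluorescence was read for 3 min.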

Test [11] shares this target. Put plainly: 5-hydroxytryptamine receptor 2A (HTR2A) small molecule agonists, cell-based qHTS assay (AID 1963587). Also: nearly all actives have a fitted effect of over 30% in size. Also: potency is read from the fitted curve at half-maximal effect. The method in brief:
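Kinetic calcium-flux fluorescence (2 min, 1 sec intervals) after compound addition in agonist mode. HTR2A-CHO cells were cultured 18 h, then dye-loaded 1 h at 37 C.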

Test [12] deals with Muscarinic acetylcholine receptor M1 (Homo sapiens) (UniProt P11229). Put plainly: Cholinergic receptor muscarinic 1 (CHRM1) small molecule antagonists, cell-based qHTS assay (AID 1963588). Also: nearly all actives have a fitted effect of over 40% in size. Also: potency is read from the fitted curve at half-maximal effect. The method in brief:
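Compounds were tested at 15 concentrations in three independent runs. Dye-loaded CHRM1-CHO cells were exposed 5 min at room temperature before stimulation by acetylcholine added at 50nM. Intracellular calcium was read kinetically on FDSS for 3 min.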

Test [13] has the same target. Description: Cholinergic receptor muscarinic 1 (CHRM1) small molecule agonists, cell-based qHTS assay (AID 1963589). Also: nearly all actives have a fitted effect of over 35% in size. The method in brief: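 Homogeneous fluorescence calcium flux, agonist mode. Human M1-expressing CHO cells; compound dosed at 15 concentrations, three independent runs; signal sampled every 1 sec.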
A short description of test [14]: cAMP Responsive Elements (CRE) small molecule agonists, cell-based qHTS assay (AID 1963590). The procedure, abridged:
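HEK 293T cells stably bearing CRE-bla were plated at 2,000 cells per well and rested 18 h. Compounds, positive controls or DMSO were added for 3 h at 37 C. LiveBLAzer B/G substrate was then loaded for 2 h at room temperature.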

The nature of test [15]: cAMP Responsive Elements (CRE) small molecule antagonists, cell-based qHTS assay (AID 1963591; active = well fitted inhibition curve with a large enough effect in the signal ratio in the repeat runs, not every such curve was filed as active; the % refers to the signal ratio). The procedure, abridged:
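First, CRE-bla HEK293T cells settled 18 h at 37 C. Next, compound and 0.25 uM final NKH477 were applied for 3 h. Last, LiveBLAzer B/G substrate was loaded for 2 h at room temperature.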

Test [16] has as its target D(2) dopamine receptor (Homo sapiens) (UniProt P14416). Put plainly: Dopamine D2 receptor (DRD2) small molecule agonists, cell-based qHTS assay (AID 1963594). Also: nearly all actives have a fitted effect of over 35% in size. The method in brief: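 cAMP accumulation in DRD2-HEK293 cells measured by HTRF after 1 h detection; compounds added 10 min before NKH477 (200nM […]) forskolin-analogue stimulation, 30 min at room temperature, with Ro20-1724 present at 0.1 mM final.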

For test [17] the target is unchanged. Put plainly: Dopamine D2 receptor (DRD2) small molecule antagonists, cell-based qHTS assay (AID 1963595; active = well fitted inhibition curve with a large enough effect in the signal ratio in the repeat runs, with a control signal flat; the % refers to the signal ratio). The method in brief:
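Cells were plated and grown for 24 h at 37 °C. Ro20-1724 (0.1 mM final) went in first, then compound for 10 min. NKH477 (200 nM) with quinpirole (12 nM) followed for 30 min at RT, then HTRF detection reagents for 1 h.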

The nature of test [18]: p53 small molecule agonists, cell-based qHTS assay (AID 1963582; active = well fitted activation curve with a large enough effect in the signal ratio in the repeat runs, not every such curve was filed as active; the % refers to the signal ratio). The method in brief:
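16 h compound exposure (37 C) of p53 response element–bla cells, preceded by 5 h recovery at 37 C/5% CO2; read-out via LiveBLAzer B/G FRET substrate, 2 h RT, fluorescence intensity.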

Test [19] addresses Beta-2 adrenergic receptor (Homo sapiens) (UniProt P07550). Description: Adrenergic beta2 receptor (ADRB2) small molecule antagonists, cell-based qHTS assay (AID 1963592). Also: series mostly up to about 92 µM; nearly all actives have a fitted effect of over 50% in size. The method in brief:
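Assay format: CHO-ADRB2 cells, 18-20hr seeding at 37C/5% CO2, then compound plus 1nM isoproterenol agonist mix for 0.5hr RT. Homogeneous time-resolved fluorescence cAMP detection after 1hr, expressed as 665/615 nm ratio.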

Structures are written as SMILES. Inconclusive results are not listed. Calls of active or inactive are those of the source. Unless noted, calls follow the shape of the full dose curve.

Sequence of Beta-2 adrenergic receptor (Homo sapiens) (P07550 whole entry, looked up): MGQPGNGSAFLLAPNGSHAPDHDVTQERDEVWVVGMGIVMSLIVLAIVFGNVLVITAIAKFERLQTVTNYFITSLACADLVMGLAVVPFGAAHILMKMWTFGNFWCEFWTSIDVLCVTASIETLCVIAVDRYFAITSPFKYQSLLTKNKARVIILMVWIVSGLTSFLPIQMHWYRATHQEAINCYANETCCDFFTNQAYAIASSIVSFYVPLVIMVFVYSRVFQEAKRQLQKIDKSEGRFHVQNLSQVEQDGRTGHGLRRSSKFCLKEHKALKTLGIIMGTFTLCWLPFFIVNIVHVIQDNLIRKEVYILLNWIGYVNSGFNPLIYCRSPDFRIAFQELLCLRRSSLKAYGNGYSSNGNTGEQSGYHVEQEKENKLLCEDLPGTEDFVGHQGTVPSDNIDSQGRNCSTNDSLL
Sequence of 5-hydroxytryptamine receptor 2A (Homo sapiens) (P28223 whole entry, looked up): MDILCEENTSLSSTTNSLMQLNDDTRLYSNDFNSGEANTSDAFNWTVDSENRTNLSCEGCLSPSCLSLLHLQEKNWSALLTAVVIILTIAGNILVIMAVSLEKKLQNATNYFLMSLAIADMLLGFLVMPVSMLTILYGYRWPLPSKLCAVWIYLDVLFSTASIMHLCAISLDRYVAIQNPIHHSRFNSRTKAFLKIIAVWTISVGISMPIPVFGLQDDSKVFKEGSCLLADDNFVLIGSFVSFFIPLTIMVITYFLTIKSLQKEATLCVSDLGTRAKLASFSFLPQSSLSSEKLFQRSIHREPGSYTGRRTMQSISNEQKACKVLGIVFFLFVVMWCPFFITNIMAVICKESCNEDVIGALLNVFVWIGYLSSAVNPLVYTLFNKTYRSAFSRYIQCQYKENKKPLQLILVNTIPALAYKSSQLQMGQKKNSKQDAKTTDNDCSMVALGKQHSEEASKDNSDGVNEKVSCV
Sequence of KiSS-1 receptor (Homo sapiens) (Q969F8 whole entry, looked up): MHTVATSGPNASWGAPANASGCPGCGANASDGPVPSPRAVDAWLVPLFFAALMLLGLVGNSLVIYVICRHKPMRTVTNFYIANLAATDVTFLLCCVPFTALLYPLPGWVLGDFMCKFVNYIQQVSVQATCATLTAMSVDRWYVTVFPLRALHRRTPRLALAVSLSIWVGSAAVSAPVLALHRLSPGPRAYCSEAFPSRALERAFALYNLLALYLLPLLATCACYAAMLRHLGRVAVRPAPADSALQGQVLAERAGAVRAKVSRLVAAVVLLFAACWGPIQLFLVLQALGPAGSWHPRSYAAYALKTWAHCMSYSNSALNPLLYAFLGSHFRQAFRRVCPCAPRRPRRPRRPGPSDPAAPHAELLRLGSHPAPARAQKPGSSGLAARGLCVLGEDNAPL
Sequence of Gonadotropin-releasing hormone receptor (Homo sapiens) (P30968 whole entry, looked up): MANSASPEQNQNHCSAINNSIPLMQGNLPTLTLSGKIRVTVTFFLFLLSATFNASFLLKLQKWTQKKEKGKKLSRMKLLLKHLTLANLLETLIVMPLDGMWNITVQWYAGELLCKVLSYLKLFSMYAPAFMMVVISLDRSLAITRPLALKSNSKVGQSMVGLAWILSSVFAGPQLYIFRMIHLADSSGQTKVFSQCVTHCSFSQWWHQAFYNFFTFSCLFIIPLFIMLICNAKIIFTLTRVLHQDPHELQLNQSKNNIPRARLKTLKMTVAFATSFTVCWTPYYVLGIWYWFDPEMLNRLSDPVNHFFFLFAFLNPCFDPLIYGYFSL
Sequence of Muscarinic acetylcholine receptor M1 (Homo sapiens) (P11229 whole entry, looked up): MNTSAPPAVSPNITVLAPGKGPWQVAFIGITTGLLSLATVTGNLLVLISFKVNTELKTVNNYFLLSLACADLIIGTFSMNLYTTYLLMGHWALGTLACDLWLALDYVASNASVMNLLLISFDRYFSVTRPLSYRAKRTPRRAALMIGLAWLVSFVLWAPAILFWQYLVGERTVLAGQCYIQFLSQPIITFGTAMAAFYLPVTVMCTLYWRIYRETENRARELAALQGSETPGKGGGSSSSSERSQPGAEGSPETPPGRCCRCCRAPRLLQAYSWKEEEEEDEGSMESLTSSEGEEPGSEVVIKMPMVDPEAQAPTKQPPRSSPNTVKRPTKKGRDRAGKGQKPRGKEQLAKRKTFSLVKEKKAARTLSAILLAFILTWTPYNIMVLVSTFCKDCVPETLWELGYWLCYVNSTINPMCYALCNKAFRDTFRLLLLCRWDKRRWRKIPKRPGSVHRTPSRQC
Sequence of D(2) dopamine receptor (Homo sapiens) (P14416 whole entry, looked up): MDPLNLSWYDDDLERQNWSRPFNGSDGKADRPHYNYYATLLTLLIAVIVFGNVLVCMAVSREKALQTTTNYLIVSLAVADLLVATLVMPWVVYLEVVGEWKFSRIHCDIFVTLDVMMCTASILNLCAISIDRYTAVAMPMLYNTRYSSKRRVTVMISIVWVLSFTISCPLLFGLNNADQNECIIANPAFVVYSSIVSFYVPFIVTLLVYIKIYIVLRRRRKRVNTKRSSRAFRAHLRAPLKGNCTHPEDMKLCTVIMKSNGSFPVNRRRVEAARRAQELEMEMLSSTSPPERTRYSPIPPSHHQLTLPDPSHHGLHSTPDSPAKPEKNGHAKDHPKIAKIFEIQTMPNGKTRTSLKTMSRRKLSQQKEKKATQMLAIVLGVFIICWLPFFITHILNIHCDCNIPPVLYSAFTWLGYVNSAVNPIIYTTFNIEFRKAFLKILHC

On to `Cn1[nH]nnc1=S`, for which the Potency result in test [1], in test [2], in test [3], in test [4], in test [5] and in test [6] was “inactive” throughout. Also, the Potency entry in test [7], in test [8], in [9], in test [10], in test [11] and in test [12] was “inactive” in each case. The Potency entry in test [13], in [14], in test [15], in [16] and in test [17] was “inactive” in each case.

For `CCc1cccc(C)c1N(C(=O)CCl)[C@@H](C)COC`, the Potency result in test [1], in test [2], in [3], in [4], in test [5] and in [6] was “inactive” each time. Moreover, the Potency result in test [7], in [8], in test [9], in [18], in [10] and in test [11] was “inactive” in each case. Moreover, the Potency entry in test [12], in test [13], in test [14], in [19], in test [16] and in [17] was “inactive” throughout.

For `O=C(O)COc1nc(Cl)c(Cl)cc1Cl`, the Potency entry in test [1], in test [2], in test [3], in test [4], in [5] and in test [6] was “inactive” each time. Further, the Potency entry in test [11] and in [13] was “inactive” each time.

Consider `CN=CNc1ccc(C)cc1C`, for which the Potency entry in [1], in test [2], in [3], in test [4], in test [5] and in test [6] was “inactive” each time. The Potency entry in test [7], in [8], in [18], in test [10], in [11] and in [12] was “inactive” throughout. Moreover, the Potency result in test [13], in test [14], in [15], in test [19] and in test [16] was “inactive” in each case.

Turning to `CCCCNP(N)(N)=S`, the Potency result in [1], in [2], in test [3], in test [4], in test [5] and in [6] was “inactive” in each case. Moreover, the Potency entry in test [7], in test [9], in [18], in test [10], in test [11] and in test [12] was “inactive” in each case. The Potency result in test [13], in test [14], in test [15], in test [19], in [16] and in [17] was “inactive” in each case.

On to `O=[N+]([O-])C(Br)Br`, for which the Potency result in test [1], in test [2], in test [3], in test [4], in test [5] and in [6] was “inactive” each time. The Potency result in [8], in test [9], in test [18], in [12], in test [13] and in [14] was “inactive” throughout. Moreover, the Potency entry in test [15], in [19], in [16] and in test [17] was “inactive” in each case. In addition, the Potency in test [10] was 37.6 µM (active); in test [11], 55 µM (active).

For the compound `COC(=O)c1cc(Oc2ccc(Cl)cc2Cl)ccc1[N+](=O)[O-]`, the Potency result in [1], in test [2], in test [3], in test [4], in test [5] and in test [6] was “inactive” throughout. The Potency entry in [7], in test [8], in test [9], in test [10], in test [11] and in test [14] was “inactive” throughout. Further, the Potency entry in test [15], in test [19], in [16] and in [17] was “inactive” throughout. The Potency in [12] is 0.0375 µM (active).
